In article PMC11995724, “Antibiotic target discovery by integrated phenotypic and activity-based profiling of electrophilic fragments” (Cell chemical biology, 2025):
About 75 (2%) of roughly 3,200 compounds showed an effect of 50% or more. Only a selection was taken, and strong results are over-represented in it overall.

The molecules below were run on T1, S. aureus MSSA476. Settings: relative growth, OD600, TSB; 25 µM; inhibitor.
T1 construct: MSSA476
Set-up: species or system S. aureus MSSA476 (TSB) or V. cholerae SAD30 (LB); 384-well bacterial growth screen at 25 uM, OD600 relative to DMSO control

Structure (SMILES) | % of control remaining [%]
CSc1ccc(C=C(C#N)C(=O)Nc2cccc(Cl)c2C)cc1 [8-N11, N-(3-chloro-2-methylphenyl)-2-cyano-3-[4-(methylsulfanyl)phenyl]prop-2-enamide] | 130.788
O=C(CCl)NC1CC(=O)N(c2cccc(C(F)(F)F)c2)C1 (centres unmarked) [5-E09, 2-chloro-N-{5-oxo-1-[3-(trifluoromethyl)phenyl]pyrrolidin-3-yl}acetamide] | 113.661
O=C(CCl)c1cc2c3c(c1)CC(=O)N3CCC2 [10-G16, 6-(2-chloroacetyl)-1-azatricyclo[6.3.1.0,4,12]dodeca-4(12),5,7-trien-2-one] | 130.938
N#CC(=Cc1cc2ccccc2o1)C(=O)NCc1ccco1 [9-O08, 3-(1-benzofuran-2-yl)-2-cyano-N-[(furan-2-yl)methyl]prop-2-enamide] | 115.056
Cc1cc(C(=O)CCl)c(C)n1Cc1cccs1 [10-D03, 2-chloro-1-{2,5-dimethyl-1-[(thiophen-2-yl)methyl]-1H-pyrrol-3-yl}ethan-1-one] | 122.5
CC(O)=C(C#N)C(=O)Nc1ccc(C(F)(F)F)cc1 [9-A05, 2-cyano-3-hydroxy-N-[4-(trifluoromethyl)phenyl]but-2-enamide] | 71.6105
N#Cc1c(NC(=O)CCl)oc(-c2cccs2)c1-c1cccs1 [6-I09, 2-chloro-N-[3-cyano-4,5-bis(thiophen-2-yl)furan-2-yl]acetamide] | 37.9024
c1ccc(CSSCc2ccccc2)cc1 [10-O21, [(benzyldisulfanyl)methyl]benzene] | 113.125
O=C(CCl)Nc1cccc(Oc2ccccc2)c1 [4-P19, 2-chloro-N-(3-phenoxyphenyl)acetamide] | 90.7099
N#CC(C(=O)CCl)=C1NC(C23CC4CC(CC(C4)C2)C3)=CS1 [10-F14, 2-[4-(adamantan-1-yl)-2,3-dihydro-1,3-thiazol-2-ylidene]-4-chloro-3-oxobutanenitrile] | 42.1875
N#CC(=Cc1ccc2c(c1)OCO2)C(=O)NCc1ccccc1 [8-A09, 3-(1,3-dioxaindan-5-yl)-N-benzyl-2-cyanoprop-2-enamide] | 113.527
CCCc1ccc(-c2csc(NC(=O)CCl)n2)cc1 [4-C09, 2-chloro-N-[4-(4-propylphenyl)-1,3-thiazol-2-yl]acetamide] | 5.717
O=C(CCl)Cc1ccc(Cl)c(Cl)c1 [10-E15, 1-chloro-3-(3,4-dichlorophenyl)propan-2-one] | 111.25
O=C(CCl)Nc1ccc(Oc2ccccc2)cc1 [4-J09, 2-chloro-N-(4-phenoxyphenyl)acetamide] | 73.5588
Cc1cc(C(=O)CCl)c(C)n1-c1ccc(Cl)cc1 [10-H18, 2-chloro-1-[1-(4-chlorophenyl)-2,5-dimethyl-1H-pyrrol-3-yl]ethan-1-one] | -0.625
C=CC(=O)N1CCOCC2(COCCN2C)C1 (centres unmarked) [3-J14, 1-{1-methyl-4,8-dioxa-1,11-diazaspiro[5.6]dodecan-11-yl}prop-2-en-1-one] | 109.012
O=C(CCl)NC(=O)c1ccc(OC(F)F)cc1 [5-J22, N-(2-chloroacetyl)-4-(difluoromethoxy)benzamide] | 106.011
CCN(CC)C(=O)c1cccc(NC(=O)CCl)c1 [5-I03, 3-(2-chloroacetamido)-N,N-diethylbenzamide] | 102.732
C/C(O)=C(\C#N)C(=O)Nc1ccc(-c2ccccc2Cl)cc1 [9-P22, (2Z)-N-{2'-chloro-[1,1'-biphenyl]-4-yl}-2-cyano-3-hydroxybut-2-enamide] | 50.9363
CC(c1ccc(C(F)(F)F)c(Cl)c1)N(C)C(=O)CCl (centres unmarked) [7-F14, 2-chloro-N-{1-[3-chloro-4-(trifluoromethyl)phenyl]ethyl}-N-methylacetamide] | 6.593
O=C(CCl)NCc1cc([N+](=O)[O-])ccc1O [4-A05, 2-chloro-N-[(2-hydroxy-5-nitrophenyl)methyl]acetamide] | 92.6155
O=C(O)c1coc(C(=O)CCl)c1 [10-B07, 5-(2-chloroacetyl)furan-3-carboxylic acid] | 79.6875
O=C(CCl)NCCS(=O)(=O)N1CCc2ccccc21 [6-H04, 2-chloro-N-[2-(2,3-dihydro-1H-indole-1-sulfonyl)ethyl]acetamide] | 86.0488
C=CC(=O)N1CCC(Cn2nc(C)cc2C)CC1 [2-C17, 1-{4-[(3,5-dimethyl-1H-pyrazol-1-yl)methyl]piperidin-1-yl}prop-2-en-1-one] | 100.957

Structure (SMILES) | % of control remaining [%]
CCOc1ccc(C(=O)CCl)cc1 [10-F12, 2-chloro-1-(4-ethoxyphenyl)ethan-1-one] | 0.3125
O=C(O)c1csc(C(=O)CCl)c1 [10-E22, 5-(2-chloroacetyl)thiophene-3-carboxylic acid] | 88.4375
Cc1nn(-c2ccccc2)c(C)c1CN(C)C(=O)CCl [7-B03, 2-chloro-N-[(3,5-dimethyl-1-phenyl-1H-pyrazol-4-yl)methyl]-N-methylacetamide] | 93.5636
O=C(CCl)N[C@H](CO)Cc1ccccc1 [6-G20, 2-chloro-N-[(2S)-1-hydroxy-3-phenylpropan-2-yl]acetamide] | 109.61
Cc1cc(C(=O)CCl)c(C)n1-c1ccc(C(C)(C)C)cc1 [10-N20, 1-[1-(4-tert-butylphenyl)-2,5-dimethyl-1H-pyrrol-3-yl]-2-chloroethan-1-one] | 101.875
Cc1cc(C(=O)CCl)c(C)n1Cc1ccccc1Cl [10-P16, 2-chloro-1-{1-[(2-chlorophenyl)methyl]-2,5-dimethyl-1H-pyrrol-3-yl}ethan-1-one] | 127.813
Cc1ccccc1NC(=O)C(C#N)=Cc1ccc2c(c1)OCCO2 [8-J03, 2-cyano-3-(2,3-dihydro-1,4-benzodioxin-6-yl)-N-(2-methylphenyl)prop-2-enamide] | 129.461
CC(C)OC(=O)c1ccc(NC(=O)C(C)Cl)cc1 (stereo not drawn) [4-K08, propan-2-yl 4-(2-chloropropanamido)benzoate] | 110.148
CCOc1ccc(C=C(C#N)C(=O)Nc2cccc3ncccc23)cc1 [8-A07, 2-cyano-3-(4-ethoxyphenyl)-N-(quinolin-5-yl)prop-2-enamide] | 131.452
CCC(=O)Nc1ccc(C(=O)CCl)cc1 [10-C03, N-[4-(2-chloroacetyl)phenyl]propanamide] | 1.5625
N#CC(C(=O)Nc1ccc(Cl)cc1)=C(S)Nc1ccccc1 [8-H22, N-(4-chlorophenyl)-2-cyano-3-(phenylamino)-3-sulfanylprop-2-enamide] | 74.3568
C=CC(=O)NC1CCN(c2nnnn2C)CC1 [3-G06, N-[1-(1-methyl-1H-1,2,3,4-tetrazol-5-yl)piperidin-4-yl]prop-2-enamide] | 85.677
C=CC(=O)NC(C)c1cnc(C(F)(F)F)s1 (centres unmarked) [2-A05, N-{1-[2-(trifluoromethyl)-1,3-thiazol-5-yl]ethyl}prop-2-enamide] | 119.06
O=C(CCl)NC(Cc1ccccc1)c1ccccc1F (stereo not drawn) [7-N10, 2-chloro-N-[1-(2-fluorophenyl)-2-phenylethyl]acetamide] | 83.5165
C=CC(=O)N1CCCC1c1nc(N(C)C)no1 (centres unmarked) [2-C21, 1-{2-[3-(dimethylamino)-1,2,4-oxadiazol-5-yl]pyrrolidin-1-yl}prop-2-en-1-one] | 104.439
O=C(CCl)c1ccc(C(F)(F)F)cc1 [10-B10, 2-chloro-1-[4-(trifluoromethyl)phenyl]ethan-1-one] | 135.938
CC(C)n1ccnc1C(=O)CCl [10-H10, 2-chloro-1-[1-(propan-2-yl)-1H-imidazol-2-yl]ethan-1-one] | 2.1875
CC(Cl)C(=O)Nc1ccc(Cl)cc1Cl (centres unmarked) [4-L17, 2-chloro-N-(2,4-dichlorophenyl)propanamide] | 92.9967
CC(Cl)C(=O)NC(C)c1ccns1 (centres unmarked) [6-P12, 2-chloro-N-[1-(1,2-thiazol-5-yl)ethyl]propanamide] | 84.3415
COc1ccc(OC)c(-c2csc(NC(=O)CCl)n2)c1 [4-H12, 2-chloro-N-[4-(2,5-dimethoxyphenyl)-1,3-thiazol-2-yl]acetamide] | 86.8985
O=C1C=CC(=O)N1c1ccc(F)c(Cl)c1 [10-D15, 1-(3-chloro-4-fluorophenyl)-2,5-dihydro-1H-pyrrole-2,5-dione] | 109.688
COc1cc(NC(=O)C(C)Cl)cc(OC)c1 (centres unmarked) [4-I04, 2-chloro-N-(3,5-dimethoxyphenyl)propanamide] | 105.574
COc1ccc(-c2csc(NC(=O)CCl)n2)c(OC)c1 [4-F12, 2-chloro-N-[4-(2,4-dimethoxyphenyl)-1,3-thiazol-2-yl]acetamide] | 83.4683
